Experimental data published in PubChem BioAssay AID1159580 (chemical genetic matrix, 2015).
Out of some 5,500 compounds screened, about 2,000 (36%) were called active. About 18% were inconclusive and are not listed. Rule as the data show it: active = normalized growth mostly below about 0.91 (no sharp cut-off); inconclusive = no clear call, values can overlap the other calls; inactive = mostly above about 0.92. The list shows a part of the results.

Test: chemical genetic growth profiling, strain panel (AID 1159580);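 also: tested at 20 µM; growth read once vehicle control cultures reached saturation at 30 °C; 1 = growth at the plate median or of vehicle wells; lower values mean less growth of the strain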
Details: growth OD

Measured: normalized growth

C[C@]12CCC3C(CC[C@H]4C[C@@H](O)CC[C@]34C)C1CCC2=O (some centres undefined)
active: S. cerevisiae deletion strains, locus YKL190W, strain CNB1, hits give low values 0.862 | S. cerevisiae deletion strains, locus YKR001C, strain vps1, hits give low values 0.899 | S. cerevisiae deletion strains, locus YLR039C, strain RIC1, hits give low values 0.388 | S. cerevisiae deletion strains, locus YLR058C, strain SHM2, hits give low values 0.799 | S. cerevisiae deletion strains, locus YLR221C, strain rsa3, hits give low values 0.86 | S. cerevisiae deletion strains, locus YLR262C, strain YPT6 (second series), hits give low values 0.435 | S. cerevisiae deletion strains, locus YLR262C, strain YPT6, hits give low values 0.413 | S. cerevisiae deletion strains, locus YLR268W, strain sec22, hits give low values 0.834 | S. cerevisiae deletion strains, locus YLR320W, strain mms22, hits give low values 0.606 | S. cerevisiae deletion strains, locus YLR330W, strain CHS5, hits give low values 0.87 | S. cerevisiae deletion strains, locus YLR342W, strain FKS1 (second series), hits give low values 0.733 | S. cerevisiae deletion strains, locus YLR357W, strain rsc2, hits give low values 1.16 [resistant] | S. cerevisiae deletion strains, locus YLR418C, strain cdc73, hits give low values 0.589 | S. cerevisiae deletion strains, locus YML032C, strain rad52, hits give low values 0.744 | S. cerevisiae deletion strains, locus YMR223W, strain ubp8, hits give low values 0.794 | S. cerevisiae deletion strains, locus YNL067W, strain RPL9B, hits give low values 0.825 | S. cerevisiae deletion strains, locus YNL071W, strain lat1, hits give low values 0.663 | S. cerevisiae deletion strains, locus YNL153C, strain GIM3, hits give low values 0.747 | S. cerevisiae deletion strains, locus YNL233W, strain BNI4, hits give low values 0.747 | S. cerevisiae deletion strains, locus YNL298W, strain CLA4, hits give low values 0.869 | S. cerevisiae deletion strains, locus YNL307C, strain MCK1, hits give low values 0.366 | S. cerevisiae deletion strains, locus YNL322C, strain KRE1, hits give low values 0.908 | S. cerevisiae deletion strains, locus YNR052C, strain pop2, hits give low values 0.768 | S. cerevisiae deletion strains, locus YOL006C, strain TOP1, hits give low values 0.425 | S. cerevisiae deletion strains, locus YOL147C, strain pex11, hits give low values 0.803 | S. cerevisiae deletion strains, locus YOR001W, strain rrp6, hits give low values 0.847 | S. cerevisiae deletion strains, locus YOR069W, strain VPS5, hits give low values 0.913 | S. cerevisiae deletion strains, locus YOR070C, strain gyp1, hits give low values 0.903 | S. cerevisiae deletion strains, locus YOR083W, strain WHI5, hits give low values 0.882 | S. cerevisiae deletion strains, locus YOR184W, strain ser1, hits give low values 0.363 | S. cerevisiae deletion strains, locus YOR270C, strain vph1, hits give low values 0.682 | S. cerevisiae deletion strains, locus YOR290C, strain snf2, hits give low values 0.831 | S. cerevisiae deletion strains, locus YPL055C, strain LGE1, hits give low values 0.677 | S. cerevisiae deletion strains, locus YPL106C, strain sse1, hits give low values 1.32 [resistant] | S. cerevisiae deletion strains, locus YPR163C, strain tif3, hits give low values 0.856 | S. cerevisiae deletion strains, locus YPR167C, strain met16, hits give low values 0.814 | S. cerevisiae deletion strains, strain wtn01, hits give low values 0.849 | S. cerevisiae strains, strain wild type, hits give low values 0.815
inactive: S. cerevisiae deletion strains, locus YKL068W, hits give low values 1.03 | S. cerevisiae deletion strains, locus YKL085W, strain MDH1 (second series), hits give low values 0.973 | S. cerevisiae deletion strains, locus YKL085W, strain MDH1, hits give low values 0.973 | S. cerevisiae deletion strains, locus YKL160W, strain elf1, hits give low values 0.919 | S. cerevisiae deletion strains, locus YKR026C, strain gcn3, hits give low values 1.06 | S. cerevisiae deletion strains, locus YKR091W, strain srl3, hits give low values 1.05 | S. cerevisiae deletion strains, locus YLL001W, strain dnm1, hits give low values 0.923 | S. cerevisiae deletion strains, locus YLL026W, hits give low values 0.994 | S. cerevisiae deletion strains, locus YLL041C, strain sdh2, hits give low values 1.04 | S. cerevisiae deletion strains, locus YLR027C, strain aat2, hits give low values 0.939 | S. cerevisiae deletion strains, locus YLR102C, strain apc9, hits give low values 1.02 | S. cerevisiae deletion strains, locus YLR113W, strain HOG1, hits give low values 1.01 | S. cerevisiae deletion strains, locus YLR258W, strain gsy2, hits give low values 0.945 | S. cerevisiae deletion strains, locus YLR342W, strain FKS1, hits give low values 0.995 | S. cerevisiae deletion strains, locus YLR370C, strain arc18, hits give low values 1.04 | S. cerevisiae deletion strains, locus YLR371W, strain rom2, hits give low values 1.03 | S. cerevisiae deletion strains, locus YLR384C, strain iki3, hits give low values 1.03 | S. cerevisiae deletion strains, locus YML016C, strain PPZ1, hits give low values 0.931 | S. cerevisiae deletion strains, locus YML120C, strain ndi1, hits give low values 0.935 | S. cerevisiae deletion strains, locus YML124C, strain tub3, hits give low values 0.944 | S. cerevisiae deletion strains, locus YMR058W, strain fet3, hits give low values 0.943 | S. cerevisiae deletion strains, locus YMR078C, strain ctf18, hits give low values 0.979 | S. cerevisiae deletion strains, locus YMR125W, strain sto1, hits give low values 1.06 | S. cerevisiae deletion strains, locus YMR129W, hits give low values 1.04 | S. cerevisiae deletion strains, locus YMR205C, strain PFK2, hits give low values 0.94 | S. cerevisiae deletion strains, locus YMR231W, strain pep5, hits give low values 1.01 | S. cerevisiae deletion strains, locus YMR263W, strain SAP30, hits give low values 0.925 | S. cerevisiae deletion strains, locus YMR307W, strain GAS1, hits give low values 0.963 | S. cerevisiae deletion strains, locus YNL183C, strain NPR1, hits give low values 0.874 | S. cerevisiae deletion strains, locus YNL209W, strain ssb2, hits give low values 0.965 | S. cerevisiae deletion strains, locus YNL248C, strain rpa49, hits give low values 0.888 | S. cerevisiae deletion strains, locus YNL250W, strain rad50, hits give low values 0.934 | S. cerevisiae deletion strains, locus YNL271C, strain bni1, hits give low values 0.94 | S. cerevisiae deletion strains, locus YNL322C, strain KRE1 (second series), hits give low values 1.03 | S. cerevisiae deletion strains, locus YNR049C, strain mso1, hits give low values 1.04 | S. cerevisiae deletion strains, locus YOL012C, strain htz1 1.94 | S. cerevisiae deletion strains, locus YOR061W, strain CKA2, hits give low values 0.91 | S. cerevisiae deletion strains, locus YOR080W, strain dia2, hits give low values 1.02 | S. cerevisiae deletion strains, locus YOR106W, strain vam3, hits give low values 0.909 | S. cerevisiae deletion strains, locus YOR136W, strain idh2, hits give low values 0.999 | S. cerevisiae deletion strains, locus YOR144C, strain elg1, hits give low values 0.973 | S. cerevisiae deletion strains, locus YOR231W, strain MKK1, hits give low values 0.888 | S. cerevisiae deletion strains, locus YOR265W, strain rbl2, hits give low values 0.968 | S. cerevisiae deletion strains, locus YOR316C, strain cot1, hits give low values 0.96 | S. cerevisiae deletion strains, locus YPL051W, strain arl3, hits give low values 0.926 | S. cerevisiae deletion strains, locus YPL078C, strain atp4, hits give low values 0.898 | S. cerevisiae deletion strains, locus YPL240C, strain hsp82, hits give low values 1.01 | S. cerevisiae deletion strains, locus YPL241C, strain CIN2, hits give low values 0.975 | S. cerevisiae deletion strains, locus YPL256C, strain CLN2, hits give low values 0.951 | S. cerevisiae deletion strains, locus YPR119W, strain clb2, hits give low values 1.04 | S. cerevisiae deletion strains, locus YPR141C, strain kar3, hits give low values 1.03
